The values that follow come from PubChem BioAssay (NCI).

What all share (test): NCI-60 one-dose screen, 48 h (100 = growth as untreated, 0 = no growth, -100 = all killed)
Details in all cases: 10 µM unless noted

Assay [1] has as its system T-47D breast.
Assay [2] has as its system BT-549 breast.
Assay [3] concerns MDA-MB-435 melanoma.
For assay [4], the system named is SW-620 colon.
Assay [5] deals with MCF7 breast.
Assay [6] concerns HCT-116 colon.
Assay [7] relates to HCC-2998 colon.
For assay [8], the system named is KM12 colon.

The panel holds about 83,000 compounds, 20% with a hit somewhere; the sample as a whole holds those more often.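 Single-concentration screen, 48 h exposure, 96-well plates. Endpoint: percent growth. Below 10 = active.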 Unmarked numbers belong to inactive results. Activity calls are given as the source filed them.

For the compound `COc1ccc(/C=C2\C=C(c3ccccc3)N(CCc3ccccc3)C2=O)cc1OC`, the growth in assay [1] was 8% (active); in assay [2] it was 80.1%; in assay [3] it was 36%; in assay [4], 56%; in assay [5], 34.4%; in assay [6] it was 32.8%. Further, the growth in assay [7] was 73.3%; in assay [8] it was 64%.
For the compound `C=C(C)C1CCC(=C)C2CCC3(C)OC12/C=C(/COC(C)=O)CCC3O` (stereo not drawn), the growth in assay [1] is 112%; in assay [2] it was 78.6%; in assay [3] it was 98.7%; in assay [4] it was 106%; in assay [5], 96.8%; in assay [6] it was 103%. The growth in assay [7] is 106%; in assay [8], 117%.
`COc1ccc(C(=O)/C=C/C23c4ccccc4C(c4ccccc42)C2C(=O)NC(=O)C23)cc1` (stereo not drawn): the growth was 86.2% in assay [1]; 97.1% in assay [2]; 101% in assay [3]; 110% in assay [4]; 89% in assay [5]; 83.2% in assay [6]. Besides, the growth in assay [7] was 100%; in assay [8] it was 97.3%.
Consider `C[C@@H]1C(=O)N(C[C@@H](Cc2ccccc2)NC(=O)OCc2ccccc2)[C@]1(Cc1ccccc1)C(=O)OCc1ccccc1`, for which the growth in assay [1] is 22.3%; in assay [2], 61.3%; in assay [3], 48.3%; in assay [4] it was 40.9%; in assay [5], 27%; in assay [6], 34.4%. Moreover, the growth in assay [7] was 72.8%; in assay [8], 26%.
Turning to `CCOC(=O)c1nnn(C(Cc2ccccc2Cl)C(=O)OCC)c1C` (stereo not drawn), the growth in assay [1] is 97.6%; in assay [2], 107%; in assay [3], 105%; in assay [4] it was 98%; in assay [5], 104%; in assay [6], 100%. Further, the growth in assay [7] was 109%; in assay [8] it was 102%.
In the case of `N#Cc1c(-c2ccc(C(F)(F)F)cc2)cc(N2CC(O)C2)n2c1nc1ccccc12`, the growth in assay [1] was 36.1%; in assay [2], 37.9%; in assay [3], 83.7%; in assay [4], 82.8%; in assay [5], 81.6%; in assay [6] it was 55.4%. Further, the growth in assay [7] was 95.6%; in assay [8], 74.2%.
`CC(=O)Nc1ccc2c(c1)Cc1c(F)cccc1-2`: the growth is 76.6% in assay [1]; 109% in assay [2]; 107% in assay [3]; 102% in assay [4]; 35.9% in assay [5]; 108% in assay [6]. The growth was 94.2% in assay [7] and 91.5% in assay [8].
Consider `Cc1nc(Nc2ccc(S(=O)(=O)Nc3cc(C)on3)cc2)c2ccccc2n1`, for which the growth in assay [1] is 89.1%; in assay [2], 120%; in assay [3] it was 101%; in assay [4], 109%; in assay [5], 91.9%; in assay [6], 109%. Besides, the growth in assay [7] is 107%; in assay [8], 103%.
`CCOC(=O)c1sc(-c2ccc(OS(=O)(=O)c3ccc(C(C)(C)C)cc3)c(C=O)c2)nc1C`: the growth in assay [1] is 31.2%; in assay [2], 53.6%; in assay [3], 57.2%; in assay [4], 19.9%; in assay [5], 33.9%; in assay [6], 15.2%. Besides, the growth was 52.4% in assay [7] and 17.9% in assay [8].
Regarding `O[C@H]1CO[C@H]2[C@@H]1OC[C@@H]2Oc1ccc(Nc2ccnc(Nc3ccc(O[C@H]4CO[C@H]5[C@@H]4OC[C@@H]5O)c(Cl)c3)n2)cc1Cl`, the growth in assay [1] was 2.36% (active); in assay [2] it was 22.1%; in assay [3], 22.7%; in assay [4], 19.5%; in assay [5], 14.6%; in assay [6], 9.14% (active). Moreover, the growth in assay [7] was 17.1%; in assay [8], 6.62% (active).
As for `CN(C)c1ccc(-c2cc(-c3ccc(Nc4nc(Nc5ccccc5)nc(Nc5ccc(Cl)cc5)n4)cc3)nc(N)n2)cc1`, the growth is 29.3% in assay [1]; 51.4% in assay [2]; 49.2% in assay [3]; 67.9% in assay [4]; 19.1% in assay [5]; 7.76% (active) in assay [6]. Also, the growth in assay [7] was -8.31% (active); in assay [8] it was 36.6%.
Turning to `N#Cc1c(N)n2c(nc1=Nc1ccc([N+](=O)[O-])cc1)sc1cc(Cl)ccc12`, the growth was 78.2% in assay [1]; 116% in assay [2]; 97.9% in assay [3]; 96.4% in assay [4]; 77.6% in assay [5]; 94.3% in assay [6]. For the same compound, the growth in assay [7] is 144%; in assay [8], 97.2%.
Turning to `CN(C)c1ccc2cc(-c3ccc(Cl)c(Cl)c3)c(N)nc2c1`, the growth in assay [1] is 18.6%; in assay [2], 48.3%; in assay [3], 22.4%; in assay [4], 30.1%; in assay [5], 24.3%; in assay [6], 13.3%. Further, the results for the growth in assay [7] and in assay [8] were 44.7% and 28.9%, respectively.
For `O=[N+]([O-])c1ccc(-c2cc3c(Nc4ccc(OCc5cccc(Cl)c5)c(Cl)c4)ncnc3s2)cc1`, the growth in assay [1] was 58.9%; in assay [2], 86.2%; in assay [3], 74.3%; in assay [4] it was 48.7%; in assay [5], 44.1%; in assay [6] it was 52%. Further, the figures for the growth in assay [7] and in assay [8] were 102% and 74%, respectively.
For the compound `O=[N+]([O-])c1cccc(/C=C/c2ccccn2)c1`, the growth in assay [1] was 37.9%; in assay [2], 64.8%; in assay [3], 98.4%; in assay [4], 47.7%; in assay [5], 7.24% (active); in assay [6] it was 39.6%. The growth in assay [7] was 62.2%; in assay [8] it was 65.9%.
`CCOC(=O)C(O)C(O)(c1ccccc1)c1ccccc1` (stereo not drawn): the growth in assay [1] was 93.6%; in assay [2], 103%; in assay [3], 111%; in assay [4], 109%; in assay [5] it was 93.5%; in assay [6], 105%. In addition, the figures for the growth in assay [7] and in assay [8] were 99.9% and 101%, respectively.
